From PubChem BioAssay (NCI)
Values joined by “and” are separate entries in the source; they are usually repeats but may differ in a detail not shown here. Identical values can stand only once. The panel holds about 79,000 compounds, 15% with a hit somewhere; the sample as a whole holds those more often. A structure can be active in one record and inactive in another. Active and inactive are the calls of the source. Rule as the data show it: active = growth inhibition above about 70%; inactive = the rest.

What was measured:
[1] = NCI Yeast Anticancer Drug Screen. Data for the rad50 strain (AID 155);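 also: 0% = growth of vehicle-only cultures of the same strain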; details: S. cerevisiae rad50 strain growth inhibition, stronger effect = higher value
How it was run: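 Inhibition values express reduced yeast growth in compound-treated cultures relative to vehicle-treated controls.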

[2] = NCI Yeast Anticancer Drug Screen. Data for the mec2-1 strain (AID 157); details: S. cerevisiae mec2-1 strain, stronger effect = higher value
How it was run: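 Each compound was tested on mec2-1 yeast, a strain altered in DNA damage repair or cell cycle control. Growth inhibition is reported relative to vehicle.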

[3] = NCI Yeast Anticancer Drug Screen. Data for the sgs1 mgt1 strain (AID 161);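 also: 0% = growth of cultures given vehicle only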; details: S. cerevisiae sgs1 mgt1 strain, stronger effect = higher value
How it was run: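 Read-out: growth inhibition vs vehicle controls. Cells: mutant yeast strain deficient in DNA damage repair.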

[4] = NCI Yeast Anticancer Drug Screen. Data for the cln2 rad14 strain (AID 165);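 also: 0% = growth equal to vehicle treated cultures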; details: S. cerevisiae cln2 rad14 strain, stronger effect = higher value
How it was run: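 Test compounds were added to cln2 rad14 yeast cultures; inhibition of growth was then determined by comparison with vehicle treatment.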

[5] = NCI Yeast Anticancer Drug Screen. Data for the bub3 strain (AID 167); details: S. cerevisiae bub3 mutant strain, stronger effect = higher value
How it was run: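 Steps: expose the mutant yeast strain to compound; grow alongside vehicle-treated cultures; measure growth; express inhibition against the vehicle cultures.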

[6] = NCI Yeast Anticancer Drug Screen. Data for the mlh1 rad18 strain (AID 175); details: S. cerevisiae mlh1 rad18 strain growth inhibition, stronger effect = higher value
How it was run: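 Inhibition values reflect reduced growth of mutant yeast versus vehicle-treated controls following compound exposure; the mutations affect DNA damage repair.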

[7] = at 5.0 µM (retest, dose inferred, filed as 0.5)
[8] = at 50.0 µM (retest, dose inferred, filed as 5.0)

Measured: growth inhibition

O=S(=O)(O)O.[Pt].c1ccc([PH+](c2ccccc2)c2ccccc2)cc1.c1ccc([PH+](c2ccccc2)c2ccccc2)cc1.c1ccc([PH+](c2ccccc2)c2ccccc2)cc1
active: [1]; [8] 95% | [1]; at 50.0 µM 93.8% | [2]; [8] 94% | [2]; at 50.0 µM 98.1% | [3]; [8] 94% | [3]; at 50.0 µM 94.3% | [4]; [8] 97% | [4]; at 50.0 µM 97.8% | [5]; [8] 92% | [5]; at 50.0 µM 96.7% | [6]; [8] 95% | [6]; at 50.0 µM 95.2%
inactive: [1]; [7] 23% | [2]; [7] 13% | [3]; [7] 9% | [4]; [7] 8% | [5]; [7] -7% | [6]; [7] 39%

C[Si]1(C)CCCCC2(C1)C(=O)NC(=O)NC2=O
inactive: [1]; [7] 0% | [1]; [8] 17% | [1]; at 50.0 µM 16.4% | [2]; [7] 4% | [2]; [8] 20% | [2]; at 50.0 µM 2.6% | [3]; [7] -1% | [3]; [8] 58% | [3]; at 50.0 µM 51% | [4]; [7] -3% | [4]; [8] 5% | [4]; at 50.0 µM 16.5% | [5]; [7] -5% | [5]; [8] 13% | [5]; at 50.0 µM 10.8% | [6]; [7] -17% | [6]; [8] 3% | [6]; at 50.0 µM 8.5%

S=P(S)(Oc1ccccc1)Oc1ccccc1
inactive: [1]; [7] -10% | [1]; [8] 25% | [1]; at 50.0 µM 56% | [2]; [7] -18% | [2]; [8] 18% | [3]; [7] 1% | [3]; [8] 17% | [3]; at 50.0 µM 40.4% | [4]; [7] -11% | [4]; [8] 20% | [5]; [7] -4% | [5]; [8] 38% | [6]; [7] -12% | [6]; [8] 10%
active: [2]; at 50.0 µM 77.7% | [4]; at 50.0 µM 92.9% | [5]; at 50.0 µM 75.2% | [6]; at 50.0 µM 90.2%

C[C@]12CC[C@H]3[C@@H](C[C@@H](F)C4=CC(=O)CC[C@@]43C)[C@@H]1CC[C@@H]2O
active: [3]; [8] 93% | [5]; [8] 80% | [6]; [8] 86%
inactive: [1]; [7] 7% | [1]; [8] 46% | [1]; at 50.0 µM 56.2% | [2]; [7] 3% | [2]; [8] 58% | [2]; at 50.0 µM 7.4% | [3]; [7] 4% | [3]; at 50.0 µM 56% | [4]; [7] -2% | [4]; [8] 30% | [4]; at 50.0 µM 6.75% | [5]; [7] 0% | [5]; at 50.0 µM 34% | [6]; [7] 15% | [6]; at 50.0 µM 30.1%

c1ccc(-c2ccccn2)nc1
inactive: [1]; [7] -4% and 2% | [2]; [7] 0% and 1% | [2]; [8] 53% and 61% | [3]; [7] 8% and -2% | [4]; [7] 4% and -5% | [4]; [8] 61% and 51% | [4]; at 50.0 µM 29.1% and 21.4% | [5]; [7] -23% and 0% | [6]; [7] -3% and 2%
68% (inactive) and 75.9% (active): [6]; at 50.0 µM
active: [1]; [8] 76% and 90% | [1]; at 50.0 µM 79.8% and 81.1% | [3]; [8] 74% and 75% | [5]; [8] 87% and 86% | [6]; [8] 85% and 84%
82.5% (active) and 64.2% (inactive): [5]; at 50.0 µM
66% (inactive) and 77.8% (active): [3]; at 50.0 µM
70.9% (active) and 55.6% (inactive): [2]; at 50.0 µM

CC1CCC2(OC1)OC1CC3C4CC=C5CC(OC6OC(CO)C(OC7OC(C)C(OC8OC(C)C(O)C(O)C8O)C(O)C7O)C(O)C6OC6OC(C)C(O)C(O)C6O)CCC5(C)C4CCC3(C)C1C2C (centres undefined)
active: [1]; [7] 100% | [1]; [8] 94% | [1]; at 50.0 µM 87.3% | [2]; [7] 99% | [2]; [8] 96% | [2]; at 50.0 µM 81.5% | [3]; [7] 99% | [3]; [8] 95% | [3]; at 50.0 µM 84% | [4]; [7] 99% | [4]; [8] 95% | [4]; at 50.0 µM 86.7% | [5]; [7] 99% | [5]; [8] 95% | [5]; at 50.0 µM 89.2% | [6]; [7] 98% | [6]; [8] 91% | [6]; at 50.0 µM 86.5%

CNC(=O)Oc1ccccc1/C=N\Sc1ccc(Cl)cc1
active: [1]; at 50.0 µM 97.2% | [2]; at 50.0 µM 99% | [3]; at 50.0 µM 98.9% | [4]; at 50.0 µM 82.8% | [5]; at 50.0 µM 98.6% | [6]; at 50.0 µM 99.2%
inactive: [1]; [7] -2% | [1]; [8] 21% | [2]; [7] 1% | [2]; [8] 21% | [3]; [7] 3% | [3]; [8] 43% | [4]; [7] -4% | [4]; [8] 10% | [5]; [7] -4% | [5]; [8] 6% | [6]; [7] -2% | [6]; [8] 35%

CCOP(=O)(OCC)Oc1ccc([N+](=O)[O-])cc1
inactive: [1]; [7] 8% | [1]; [8] -5% | [1]; at 50.0 µM 0.55% | [2]; [7] -10% | [2]; [8] -13% | [2]; at 50.0 µM 2.65% | [3]; [7] 12% | [3]; [8] 16% | [3]; at 50.0 µM -7% | [4]; [7] 6% | [4]; [8] 7% | [4]; at 50.0 µM 38.7% | [5]; [7] -4% | [5]; [8] 14% | [5]; at 50.0 µM 9.8% | [6]; [7] 13% | [6]; [8] 4% | [6]; at 50.0 µM 3.55%
